Several values for one entry are separate records, joined by “and”; a condition that tells them apart may be missing. Equal entries are not always repeated. Results filed as inconclusive are left out. Activity calls are given as the source filed them. Unless noted, calls follow the shape of the full dose curve.
What was measured:
[1] = Cell Viability - BJ (AID 421); conditions: BJ fibroblast viability, qHTS;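 also: potency is read from the fitted curve at half-maximal effect; cells exposed to compound for 40 hours at 37 °C before readout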
Procedure, shortened: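 Quantitative HTS: ATP depletion in BJ cells after 40 hr compound exposure in complete culture medium, detected with CellTiter-Glo; AC50 from standard Hill fits.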

[2] = Cell Viability - SK-N-SH (AID 435); conditions: SK-N-SH neuroblastoma cell viability qHTS; also: potency is read from the fitted curve at half-maximal effect
Procedure, shortened: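 Cells seeded at 1500 per well and incubated 5 hr at 37 °C. Compound added, then 40 hr at 37 °C. CellTiter-Glo added, 20 min at room temperature, luminescence read.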

[3] = Cell Viability - N2a (AID 540; active = well fitted curve in the direction sought with a large enough effect; an effect the other way counts as inactive or inconclusive;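 also: plate controls were DMSO alone for no effect and tamoxifen control for full effect; nearly all actives have a fitted effect of over 45% in size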); conditions: N2a mouse neuroblastoma cell viability; activity change, negative = cytotoxicity: at 92.2 µM (top of the series)
Procedure, shortened: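 CellTiter-Glo ATP luminescence, read 20 min after reagent at room temperature, reported viability following 40 h compound treatment at 37 °C. N2a mouse neuroblastoma cells seeded 1500/well; Hill equation gave AC50.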

[4] = Cell Viability - NIH 3T3 (AID 541; active = well fitted curve in the direction sought with a large enough effect; an effect the other way counts as inactive or inconclusive;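 also: cells exposed to compound for 40 hours; plate controls were DMSO alone for no effect and tamoxifen positive control for full effect; nearly all actives have a fitted effect of over 25% in size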); conditions: NIH 3T3 cell viability, qHTS; activity change, negative = cytotoxicity: at 92.2 µM (top of the series)
Procedure, shortened: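 Intracellular ATP (CellTiter-Glo luminescence, 20 min at room temperature) measured after 40 hr compound exposure at 37 °C of 1000 NIH 3T3 mouse fibroblasts/well in complete medium; AC50 derived by Hill-equation modelling of qHTS concentration-response curves.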

[5] = Cell Viability - H-4-II-E (AID 543; active = well fitted curve in the direction sought with a large enough effect; an effect the other way counts as inactive or inconclusive;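 also: cells exposed to compound for 40 hours; nearly all actives have a fitted effect of over 35% in size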; also: potency is read from the fitted curve at half-maximal effect); conditions: H-4-II-E rat hepatoma viability; series mostly up to 92.2 µM
Procedure, shortened: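 CellTiter-Glo luminescence (intracellular ATP) measured after 40 h compound exposure at 37 °C in H-4-II-E rat hepatoma cells seeded at 1500/well. Values are AC50s fitted with the standard Hill equation.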

[6] = Cell Viability - SH-SY5Y (AID 544; active = well fitted curve in the direction sought with a large enough effect; an effect the other way counts as inactive or inconclusive;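 also: cells exposed to compound for 40 hours; nearly all actives have a fitted effect of over 55% in size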; also: potency is read from the fitted curve at half-maximal effect); conditions: SH-SY5Y neuroblastoma cell viability; viability change, negative = cytotoxic: at 92.2 µM (top of the series)
Procedure, shortened: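 Cytotoxicity measured via ATP-dependent luciferase luminescence (CellTiter-Glo) following 40 h, 37 °C exposure of 1500 SH-SY5Y cells per well. Concentration-response data were fitted with the standard Hill equation to give AC50.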

[7] = biological target: Bile acid receptor (Homo sapiens) (UniProt Q96RI1); experiment: qHTS assay for small molecule antagonists of farnesoid X receptor signaling (AID 588526); conditions: HEK293T FXR-UAS-bla, beta-lactamase ratio, antagonist mode; series mostly up to 76.7 µM; also: % is scaled to controls: 0 for no effect and ±100 for the full control effect
Procedure, shortened: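 Antagonist mode: titrated compounds tested against chenodeoxycholic acid stimulation (normalized to 50 uM CDCA and DMSO) in GeneBLAzer HEK293T cells for 16 h. Beta-lactamase read by CCF4 fluorescence; IC50 from Hill fits.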

[8] = biological target: Bile acid receptor (Homo sapiens) (UniProt Q96RI1); experiment: qHTS assay for small molecule agonists of farnesoid X receptor signaling (AID 588527); conditions: HEK293T FXR-UAS-bla, beta-lactamase ratio, 16 h; stronger effect = higher value;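 also: 0% = vehicle basal and 100% = reference agonist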
Procedure, shortened: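 Quantitative HTS used FXR-UAS-bla HEK293T cells with 16 h compound incubation at 37 C. EC50 values came from concentration-response curves normalized to chenodeoxycholic acid.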

[9] = biological target: Glucocorticoid receptor (Homo sapiens) (UniProt P04150); experiment: qHTS assay for small molecule agonists of glucocorticoid receptor signaling (AID 588532; active = well fitted curve in the direction sought with a large enough effect in the signal ratio, with a control signal flat; the % refers to the signal ratio;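 also: 100% = dexamethasone at 0.1 µM and 0% = DMSO only wells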); conditions: HeLa MMTV-bla, beta-lactamase ratio, agonist, 18 h; stronger effect = higher value; percent of dexamethasone control, DMSO zero
Procedure, shortened: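 Cells were plated and rested 3-5 h at 37 C, compounds were added in titration and incubated 18 h, then CCF4 substrate was loaded for 2 h at RT before reading blue/green fluorescence. EC50 came from Hill-equation fitting.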

[10] = biological target: Glucocorticoid receptor (Homo sapiens) (UniProt P04150); experiment: qHTS assay for small molecule antagonists of glucocorticoid receptor signaling (AID 588533; active = well fitted inhibition curve with a large enough effect in the signal ratio, with a control signal flat, not every such curve was filed as active; the % refers to the signal ratio; also: % is scaled to controls: 0 for no effect and ±100 for the full control effect); conditions: HeLa MMTV-bla, GRE beta-lactamase ratio, antagonist mode, 18 h; series mostly up to 76.8 µM
Procedure, shortened: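 Antagonist-mode qHTS: compound titrations added to GRE-bla HeLa cells, then dexamethasone 2 nM final; 18 h, 37 C. CCF4 FRET fluorescence normalized to dexamethasone and DMSO; IC50 from Hill fit.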

[11] = biological target: Peroxisome proliferator-activated receptor gamma (Homo sapiens) (UniProt P37231); experiment: qHTS assay for small molecule antagonists of peroxisome proliferator-activated receptor gamma signaling (AID 588537; active = well fitted inhibition curve with a large enough effect in the signal ratio, with a control signal flat, not every such curve was filed as active; the % refers to the signal ratio;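 also: reporter cells co-stimulated with 50 nM rosiglitazone agonist during compound treatment; % of control where 0% means no effect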); conditions: HEK293 PPARg-UAS-bla, beta-lactamase ratio, antagonist mode; series mostly up to 76.8 µM
Procedure, shortened: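 Fluorescence at 460 and 530 nm (405 nm excitation) reported beta-lactamase cleavage of CCF4 after 2 h room-temperature loading. HEK293 reporter cells in 1% charcoal/dextran-treated FBS had received compound and rosiglitazone for 16 h.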

[12] = biological target: Retinoic acid receptor RXR-alpha (Homo sapiens) (UniProt P19793); experiment: qHTS assay for small molecule agonists of retinoid X receptor alpha signaling (AID 588544); conditions: HEK293T RXRa-UAS-bla, beta-lactamase reporter, 18 h; series mostly up to 76.7 µM;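 also: 0% = DMSO basal wells and 100% = reference agonist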
[13] = qHTS assay for small molecule disruptors of the mitochondrial membrane potential - 1 hr assay (AID 651754); conditions: series mostly up to 92.2 µM; also: % is scaled to controls: 0 for no effect and ±100 for the full control effect; nearly all actives have a fitted effect of over 35% in size
Procedure, shortened: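 Mitochondrial potential in living HepG2 cells after 1 hr compound treatment at 37C was read with Mito-MPS dye added for a further 30 min. Red aggregate and green monomer fluorescence were measured; loss of potential leaves dye as cytoplasmic monomers.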

[14] = Cellular Toxicity (caspase-3) Jurkat (AID 655; active = well fitted curve in the direction sought with a large enough effect; an effect the other way counts as inactive or inconclusive;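 also: cells exposed to compound for 16 h at 37 °C before reading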); conditions: Jurkat caspase-3 activation, luminescence; caspase-3 activation: at 92.2 µM (top of the series), DMSO = 0%, tamoxifen = 100%
Procedure, shortened: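 Caspase 3/7 activation is scored as increased luminescence in Jurkat cells cultured with compound for 16 hours in complete medium. AC50 values come from Hill fits of qHTS concentration-response data normalized to DMSO and 100 uM tamoxifen controls.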

[15] = biological target: Estrogen receptor (Homo sapiens) (UniProt P03372); experiment: qHTS assay for small molecule antagonists of estrogen receptor alpha signaling (AID 588513; active = well fitted curve in the direction sought with a large enough effect in the signal ratio, with a control signal flat, not every such curve was filed as active; the % refers to the signal ratio; also: % is scaled to controls: 0 for no effect and ±100 for the full control effect); conditions: ER-alpha-UAS-bla HEK293, beta-lactamase ratio, antagonist mode; series mostly up to 76.9 µM
Procedure, shortened: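 Cells were plated at 5000/well and incubated 4 h at 37 C. Compounds were added as 1:2 dilution series, duplicates. 17-beta-estradiol (0.5nM final) was added for 18 h before CCF4 detection.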

[16] = biological target: Estrogen receptor (Homo sapiens) (UniProt P03372); experiment: qHTS assay for small molecule agonists of estrogen receptor alpha signaling (AID 588514); conditions: ER-alpha-UAS-bla HEK293, beta-lactamase ratio, 18 h; series mostly up to 76.8 µM;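 also: 0% = vehicle only and 100% = reference agonist; nearly all actives have a fitted effect of over 70% in size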
Procedure, shortened: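 EC50 and efficacy came from Hill fits of beta-lactamase reporter signal (CCF4 dye, 2 h at room temperature) scaled between DMSO and 20 nM 17-beta-estradiol. Agonist mode: HEK293 ER-alpha-UAS-bla cells in charcoal/dextran-stripped serum medium, 18 h compound exposure at 37 C.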

[17] = biological target: Vitamin D3 receptor (Homo sapiens) (UniProt P11473); experiment: qHTS assay for small molecule antagonists of vitamin D receptor signaling (AID 588541); conditions: HEK293T VDR-UAS-bla, beta-lactamase ratio, antagonist mode; series mostly up to 76.7 µM;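 also: receptor activated by calcitriol during compound treatment; % is scaled to controls: 0 for no effect and ±100 for the full control effect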
Procedure, shortened: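 VDR-UAS-bla HEK293T cells in 2% charcoal-stripped FBS were stimulated with 1-alpha,25-dihydroxyvitamin D3 (3 nM final) plus compound for 16 h at 37 C. The beta-lactamase CCF4 readout was normalized to 50 nM agonist and DMSO, and Hill fits gave IC50.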

[18] = qHTS assay for small molecule agonists of the antioxidant response element (ARE) signaling pathway (AID 651741; active = well fitted activation curve with a large enough effect in the signal ratio; the % refers to the signal ratio; also: potency is read from the fitted curve at half-maximal effect; as to activation: % of control where 0% means no effect); conditions: HepG2 ARE-bla reporter, beta-lactamase FRET ratio, 16 h; series mostly up to 96 µM
Procedure, shortened: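 Stably integrated ARE-beta-lactamase reporter HepG2 cells; 16 h compound incubation, 37 C; LiveBLAzer FRET substrate 2 h at room temperature; fluorescence intensity.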

[19] = qHTS assay for small molecule antagonists of peroxisome proliferator-activated receptor delta signaling (AID 588535); conditions: HEK293T PPARd-UAS-bla, beta-lactamase FRET ratio, 18 h; 460 nm channel;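 also: cells co-treated with a PPAR-delta agonist as stimulator during compound exposure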
Procedure, shortened: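 Fluorescence from CCF4-loaded GeneBLAzer PPAR-delta-UAS-bla HEK293T cells (2 hrs RT loading) quantified reporter inhibition after an 18 hr, 37 C compound exposure across a titration.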

[20] = biological target: Peroxisome proliferator-activated receptor delta (Homo sapiens) (UniProt Q03181); experiment: qHTS assay for small molecule agonists of peroxisome proliferator-activated receptor delta signaling (AID 588534); conditions: HEK293T PPARdelta-UAS-bla, beta-lactamase ratio, 18 h; series mostly up to 76.7 µM;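 also: 0% = DMSO basal wells and 100% = positive control agonist at 10 µM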
Procedure, shortened: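 Agonist-mode beta-lactamase reporter readout (CCF4 dye, 2 h at RT) after 18 h at 37 °C exposure to a titration; Hill-equation fitting gave EC50 and maximal response.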

Chain of Bile acid receptor (Homo sapiens) (Q96RI1 whole entry, looked up): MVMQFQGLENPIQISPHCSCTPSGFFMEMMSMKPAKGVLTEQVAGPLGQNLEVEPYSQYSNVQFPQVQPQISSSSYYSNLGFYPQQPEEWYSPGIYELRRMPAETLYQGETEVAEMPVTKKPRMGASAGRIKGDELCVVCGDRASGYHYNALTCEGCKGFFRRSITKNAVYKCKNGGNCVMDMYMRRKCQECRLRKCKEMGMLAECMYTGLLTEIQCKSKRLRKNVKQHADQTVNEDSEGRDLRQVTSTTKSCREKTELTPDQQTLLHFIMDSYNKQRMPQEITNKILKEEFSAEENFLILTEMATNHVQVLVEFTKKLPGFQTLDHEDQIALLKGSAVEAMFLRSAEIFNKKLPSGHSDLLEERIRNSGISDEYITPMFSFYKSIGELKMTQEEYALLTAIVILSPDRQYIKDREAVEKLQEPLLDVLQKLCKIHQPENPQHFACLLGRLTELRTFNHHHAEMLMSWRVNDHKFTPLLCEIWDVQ
Chain of Vitamin D3 receptor (Homo sapiens) (P11473 whole entry, looked up): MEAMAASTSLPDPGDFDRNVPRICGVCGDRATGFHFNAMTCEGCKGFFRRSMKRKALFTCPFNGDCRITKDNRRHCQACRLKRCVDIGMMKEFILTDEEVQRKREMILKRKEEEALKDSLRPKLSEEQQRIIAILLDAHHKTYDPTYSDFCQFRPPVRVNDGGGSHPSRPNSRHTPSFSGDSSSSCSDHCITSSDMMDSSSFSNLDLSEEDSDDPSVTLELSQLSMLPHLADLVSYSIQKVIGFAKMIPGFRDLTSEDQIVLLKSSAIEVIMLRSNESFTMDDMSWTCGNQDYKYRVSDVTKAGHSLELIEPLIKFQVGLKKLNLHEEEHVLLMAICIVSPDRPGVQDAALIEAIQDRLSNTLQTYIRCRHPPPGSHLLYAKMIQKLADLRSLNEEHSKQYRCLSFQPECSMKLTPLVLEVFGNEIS
Chain of Estrogen receptor (Homo sapiens) (P03372 whole entry, looked up): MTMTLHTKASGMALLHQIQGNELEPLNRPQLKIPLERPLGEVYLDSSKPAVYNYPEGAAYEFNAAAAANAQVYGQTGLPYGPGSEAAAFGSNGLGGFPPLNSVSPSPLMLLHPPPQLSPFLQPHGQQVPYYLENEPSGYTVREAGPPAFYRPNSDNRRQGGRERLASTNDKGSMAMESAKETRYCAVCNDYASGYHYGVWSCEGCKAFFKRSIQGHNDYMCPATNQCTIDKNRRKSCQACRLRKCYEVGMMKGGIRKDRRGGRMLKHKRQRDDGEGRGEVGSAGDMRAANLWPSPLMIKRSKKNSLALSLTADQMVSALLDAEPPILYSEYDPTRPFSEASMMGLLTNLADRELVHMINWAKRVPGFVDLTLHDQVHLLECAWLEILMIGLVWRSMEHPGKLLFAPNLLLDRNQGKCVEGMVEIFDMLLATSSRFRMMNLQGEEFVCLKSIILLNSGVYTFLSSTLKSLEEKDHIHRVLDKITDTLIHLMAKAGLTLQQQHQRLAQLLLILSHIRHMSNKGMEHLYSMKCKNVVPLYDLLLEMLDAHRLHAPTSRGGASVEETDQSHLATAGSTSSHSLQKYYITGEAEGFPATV
Chain of Peroxisome proliferator-activated receptor delta (Homo sapiens) (Q03181 whole entry, looked up): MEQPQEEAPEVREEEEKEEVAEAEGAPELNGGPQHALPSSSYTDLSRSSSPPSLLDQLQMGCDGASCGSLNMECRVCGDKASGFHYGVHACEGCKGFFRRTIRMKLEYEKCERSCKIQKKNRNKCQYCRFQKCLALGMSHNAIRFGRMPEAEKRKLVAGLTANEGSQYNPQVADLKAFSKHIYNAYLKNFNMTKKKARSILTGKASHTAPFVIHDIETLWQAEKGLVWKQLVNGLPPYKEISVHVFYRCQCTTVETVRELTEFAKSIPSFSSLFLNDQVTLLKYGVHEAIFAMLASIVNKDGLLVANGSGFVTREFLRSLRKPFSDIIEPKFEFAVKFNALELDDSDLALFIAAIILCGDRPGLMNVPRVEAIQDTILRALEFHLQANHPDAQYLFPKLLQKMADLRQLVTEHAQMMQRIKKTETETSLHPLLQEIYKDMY
Chain of Glucocorticoid receptor (Homo sapiens) (P04150 whole entry, looked up): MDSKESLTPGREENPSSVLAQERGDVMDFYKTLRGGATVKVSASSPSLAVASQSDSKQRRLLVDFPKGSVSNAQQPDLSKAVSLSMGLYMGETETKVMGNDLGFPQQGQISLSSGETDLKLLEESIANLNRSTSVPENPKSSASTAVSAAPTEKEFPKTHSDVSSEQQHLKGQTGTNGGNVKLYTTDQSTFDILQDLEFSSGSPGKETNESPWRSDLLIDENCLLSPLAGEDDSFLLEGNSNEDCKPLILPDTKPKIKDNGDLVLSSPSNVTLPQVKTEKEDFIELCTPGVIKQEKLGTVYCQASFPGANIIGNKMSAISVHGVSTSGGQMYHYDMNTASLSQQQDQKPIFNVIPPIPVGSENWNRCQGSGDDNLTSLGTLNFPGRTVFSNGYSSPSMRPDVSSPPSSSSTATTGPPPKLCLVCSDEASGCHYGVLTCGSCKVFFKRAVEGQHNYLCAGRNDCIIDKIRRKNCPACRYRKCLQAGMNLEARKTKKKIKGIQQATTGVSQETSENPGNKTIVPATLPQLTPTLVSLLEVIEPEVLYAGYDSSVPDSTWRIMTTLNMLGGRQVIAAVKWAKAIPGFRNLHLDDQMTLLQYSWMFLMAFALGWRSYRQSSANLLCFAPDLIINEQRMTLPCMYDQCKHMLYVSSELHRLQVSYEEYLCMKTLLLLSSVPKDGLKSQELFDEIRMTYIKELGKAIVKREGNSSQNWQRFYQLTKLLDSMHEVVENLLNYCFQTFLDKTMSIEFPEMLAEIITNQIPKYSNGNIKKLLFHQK
Chain of Peroxisome proliferator-activated receptor gamma (Homo sapiens) (P37231 whole entry, looked up): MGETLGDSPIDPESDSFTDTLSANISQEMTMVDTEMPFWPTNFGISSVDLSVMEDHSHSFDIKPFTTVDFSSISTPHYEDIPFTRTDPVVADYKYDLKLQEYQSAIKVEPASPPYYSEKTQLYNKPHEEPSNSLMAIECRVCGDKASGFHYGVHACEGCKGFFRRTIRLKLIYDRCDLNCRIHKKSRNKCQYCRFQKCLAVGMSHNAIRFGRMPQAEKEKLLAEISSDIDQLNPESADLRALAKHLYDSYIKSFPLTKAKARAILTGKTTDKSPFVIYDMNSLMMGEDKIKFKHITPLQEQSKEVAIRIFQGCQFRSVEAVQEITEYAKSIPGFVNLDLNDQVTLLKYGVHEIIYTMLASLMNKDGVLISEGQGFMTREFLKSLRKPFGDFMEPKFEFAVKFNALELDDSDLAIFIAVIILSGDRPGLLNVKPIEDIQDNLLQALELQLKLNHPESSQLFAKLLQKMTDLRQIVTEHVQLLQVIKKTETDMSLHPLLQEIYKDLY
Chain of Retinoic acid receptor RXR-alpha (Homo sapiens) (P19793 whole entry, looked up): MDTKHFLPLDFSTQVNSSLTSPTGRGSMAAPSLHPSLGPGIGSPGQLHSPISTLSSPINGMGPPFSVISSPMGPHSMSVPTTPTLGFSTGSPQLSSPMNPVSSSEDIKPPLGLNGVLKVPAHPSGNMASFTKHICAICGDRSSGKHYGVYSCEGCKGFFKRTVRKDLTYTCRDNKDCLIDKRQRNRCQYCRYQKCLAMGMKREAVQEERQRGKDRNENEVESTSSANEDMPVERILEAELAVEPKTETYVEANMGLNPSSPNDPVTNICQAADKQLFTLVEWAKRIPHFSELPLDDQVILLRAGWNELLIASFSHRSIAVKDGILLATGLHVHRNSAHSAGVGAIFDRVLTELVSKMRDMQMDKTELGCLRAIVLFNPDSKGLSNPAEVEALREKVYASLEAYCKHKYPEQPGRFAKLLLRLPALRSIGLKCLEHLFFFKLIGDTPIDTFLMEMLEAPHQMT

ClCCOCOCCCl
inactive: Potency [1] > 92 µM | Potency [2] > 92 µM | Potency [3] | Potency [4] | Potency [5] | Potency [6] | outcome [7] | activation [8] 0.794% | activation [9] -0.285% | outcome [10] | Potency [11] | outcome [12] | Potency [13]

O=C(O)C(Br)Br
active: Potency [18] 2.98 µM
inactive: Potency [1] > 92 µM | Potency [4] | Potency [5] | caspase-3 activation [14] 6.46% | Potency [15] | Potency [16] | outcome [7] | activation [8] -1.44% | Potency [11] | outcome [17] | outcome [12]

O=[N+]([O-])/C=C/c1ccccc1
active: Potency [6] 12.6 µM
inactive: Potency [1] > 92 µM | outcome [7] | activation [8] 2.07% | activation [9] -1.34% | outcome [10] | Potency [11] | outcome [12] | Potency [13]
20.9%: max response [19]

CCCCCC[N+](=O)[O-]
inactive: Potency [2] > 92 µM | Potency [3] | Potency [4] | Potency [5] | Potency [6] | outcome [7] | activation [8] 1.12% | outcome [10] | outcome [20] | outcome [17] | outcome [12] | Potency [13]

O=c1ccc(=O)[nH][nH]1
inactive: Potency [2] > 92 µM | Potency [4] | Potency [5] | Potency [6] | caspase-3 activation [14] 1.49% | outcome [7] | activation [8] -0.172% and -2.47% | Potency [11] | outcome [12]

O=[N+]([O-])c1cccc(CCl)c1
inactive: Potency [2] > 92 µM | Potency [3] | activation [9] 5.78% | outcome [10] | outcome [17] | outcome [12] | Potency [13]
active: activity change, negative = cytotoxicity [4] -132% | Potency [5] 50.1 µM | Potency [18] 42.2 µM

Cc1cnc[nH]1
inactive: Potency [2] > 92 µM | Potency [4] | Potency [5] | outcome [7] | activation [8] -0.548% | activation [9] -8.66% | outcome [10] | outcome [20] | outcome [17] | outcome [12] | Potency [18] | Potency [13]

CCCC[N+](=O)[O-]
active: caspase-3 activation [14] 102%
inactive: Potency [1] > 92 µM | Potency [2] > 92 µM | Potency [3] | Potency [5] | Potency [6] | Potency [15] | Potency [16] | outcome [7] | activation [8] -0.886% | outcome [10] | outcome [12] | Potency [18] | Potency [13]

ClCCOCCCl
inactive: Potency [3] | Potency [5] | Potency [6] | outcome [7] | activation [8] -1.24% | activation [9] 0.183% | outcome [10] | outcome [20] | Potency [18] | Potency [13]
5.43%: max response [19]

Reference: PubChem BioAssay (NCATS)
